# Bioassay records deposited in PubChem by National Center for Advancing Translational Sciences (NCATS).
# This is a sample that favours compounds with a hit; in the whole collection about 1.9% have one here.
# Pol III holo inh = inhibitors of bacterial DNA polymerase III holoenzyme. hit rate 0.25% among 71,000. reconstituted DNA polymerase III holoenzyme replication, biochemical. Potency, µM (doses to about 57.1 µM), for the others: at the top dose activity change, negative = inhibition. AID 603; further: potency means the concentration at half of the fitted maximal effect; on the % scale 0 is the no-effect control and ±100 the full control effect
#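 Reconstituted *E. coli* holoenzyme (0.35 nM Pol III, 1 nM beta, 154 nM SSB, 2 nM primase) was preincubated with compound for 15 min at RT. Synthesis on 1.4 nM ssM13Gori ran 35 min, then was stopped with PicoGreen/EDTA and read as dsDNA fluorescence.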
# BRCT PPI green = inhibitors of human BRCA1 BRCT-phosphoprotein interaction (green fluorophore). BRCA1 BRCT-phosphopeptide binding, green fluorescence polarization. P38398. hit rate 0.05% among 75,000. Potency, µM (series often up to 76.9 µM), without a hit: at the highest dose activity change, negative = inhibition, most hits filed as inhibitors;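 further: potency means the concentration at half of the fitted maximal effect; plate controls were peptide without protein for full effect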
#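 Fluorescence polarization: His-tagged BRCT (~35 kDa BRCA1 C-terminus, 250 nM) bound to 100 nM fluorescein-labeled phosphorylated 10-aa BACH1 peptide, pH 7.3 phosphate buffer with DTT and Tween 20. Compounds incubated 12 min at room temperature; inhibition read as lowered polarization.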
# BRCT PPI red = disrupts BRCA1 BRCT binding to phosphoprotein, red fluorophore readout. P38398. BRCT-phosphopeptide binding, red fluorescence polarization. Potency, µM (series often up to 76.9 µM), without a hit: at the top dose activity change, negative = inhibition, usual class: inhibitors. hit rate 0.03% among 75,000; further: on the % scale 0 is the no-effect control and ±100 the full control effect
#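 Rhodamine-labelled pBACH1 10-mer (100 nM) bound to BRCT domain (100 nM) at pH 7.3; compounds incubated 12 min room temperature, polarization read. Free peptide defines full inhibition; unlabelled decapeptide titrated as control.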
# ALOX15 inhib = inhibitors of human 15-lipoxygenase (ALOX15). Potency, µM (series often up to 57.1 µM), for the others: at the highest dose activity change, negative = inhibition, hits mostly inhibitors. P16050. purified 15hLO-1, xylenol orange hydroperoxide absorbance. AID 887. hit rate 1.4% among 74,000; further: potency means the concentration at half of the fitted maximal effect; on the % scale 0 is the no-effect control and ±100 the full control effect; nearly all actives have a fitted effect of over 55% in size
# Target sequence (P16050 whole entry, looked up): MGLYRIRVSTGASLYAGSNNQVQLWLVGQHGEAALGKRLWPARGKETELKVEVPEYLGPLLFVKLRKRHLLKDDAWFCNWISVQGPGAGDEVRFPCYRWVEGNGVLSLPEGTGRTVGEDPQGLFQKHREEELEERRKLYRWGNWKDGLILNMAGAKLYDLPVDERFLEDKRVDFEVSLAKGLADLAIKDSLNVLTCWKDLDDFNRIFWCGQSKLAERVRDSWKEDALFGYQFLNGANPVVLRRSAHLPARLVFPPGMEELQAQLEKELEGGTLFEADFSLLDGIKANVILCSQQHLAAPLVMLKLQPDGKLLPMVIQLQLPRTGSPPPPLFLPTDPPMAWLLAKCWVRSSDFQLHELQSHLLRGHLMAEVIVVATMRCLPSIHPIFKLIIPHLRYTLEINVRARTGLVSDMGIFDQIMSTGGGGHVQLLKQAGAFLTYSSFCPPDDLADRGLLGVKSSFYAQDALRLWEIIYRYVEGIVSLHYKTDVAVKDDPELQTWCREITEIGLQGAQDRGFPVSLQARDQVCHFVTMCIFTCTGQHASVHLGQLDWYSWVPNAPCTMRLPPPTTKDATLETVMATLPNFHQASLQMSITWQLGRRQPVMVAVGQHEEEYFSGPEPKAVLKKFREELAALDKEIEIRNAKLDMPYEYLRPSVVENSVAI
#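 Compounds were preincubated 15 min at room temperature with 40 nM purified human enzyme (25 mM Hepes pH 7.5, 0.01% Triton X-100); 50 uM arachidonic acid reacted 6 min. Fe-xylenol orange detection, 30 min, absorbance ratio 573/405 nm.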
# TsaE inh = displaces an ADP probe from E. coli YjeE (TsaE) | P0AF67 | purified YjeE enzyme, qHTS inhibition assay | Potency, µM | hit rate 0.05% among 71,000 | AID 605
#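 Fluorescence polarization of a BODIPY Texas Red–ADP probe (2 uM) bound to purified YjeE (10 uM) was read after 15 min room-temperature incubation with compounds. Loss of polarization marks inhibitors; ADP serves as titrated control.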
# Hsp90 Hop PPI = changes Hsp90-Hop TPR2A binding signal, up or down; hit rate 0.44% among 71,000; AID 595; Potency, µM (doses to about 57 µM), for inactives: top-dose activity change, negative = inhibition; AlphaScreen TPR2A-His6 binding biotin-Hsp90 C-terminal peptide; active means well fitted curve in either direction with a large enough effect; inconclusive means small, poorly fitted or top-dose-only effect, or another doubt; further: potency means the concentration at half of the fitted maximal effect; on the % scale 0 is the no-effect control and ±100 the full control effect
# Starred values were filed as active, the others as inactive; i = inactive; ? = inconclusive; . = not tested or not shown; [ ] = remark or other dose. Unless noted, the call rests on the fitted dose curve; in most records, active means well fitted curve in the direction sought with a large enough effect; inconclusive means small, poorly fitted or top-dose-only effect, or another doubt; inactive means no such curve, though single readings can be large; an effect the other way counts as inactive or inconclusive.
SMILES,Pol III holo inh,BRCT PPI green,BRCT PPI red,ALOX15 inhib,TsaE inh,Hsp90 Hop PPI
CN(C(=O)c1cc2nc(-c3ccco3)cc(C(F)(F)F)n2n1)C1CCCCC1,.,1%,2%,10µM*,.,.
Cc1cc(C)c2c(N)c(C(=O)N3CCN(c4ncccn4)CC3)sc2n1,2%,-2%,1%,-2%,i,0%
C/C(=C\COc1cc(=O)[nH]c2ccccc12)CC[C@@H](O)C(C)(C)O,-3%,.,.,.,i,-2%
C=C1C[C@@]23C[C@@]1(O)CC[C@@H]2[C@]12C=C[C@@H](O)[C@](C)(C(=O)O1)[C@@H]2[C@@H]3C(=O)O,.,0%,-1%,9%[25.6 µM],.,.
CCN(CC)CCCn1c(-c2ccccc2)nc2c(N(CCOC)CCOC)nc(C)nc21,4%,-1%,-2%,1%,i,-3%
Cc1ccc(NC(=O)CSCC(N)=O)cc1C,-12%,0%,0%,6.3µM*,i,?
COc1ccccc1O,0%,0%,-2%,-10%,i,-2%
Nc1c(S(=O)(=O)O)cc(Nc2cccc(S(N)(=O)=O)c2)c2c1C(=O)c1ccccc1C2=O,3%[11.4 µM],-6%[15.4 µM],-2%[15.4 µM],?,i,?
COc1ccc2nc(N3CCCCC3)c(C#N)cc2c1,-2%,-4%,0%,25µM*,i,25µM*
COc1ccc2[nH]c(=O)c(CN(C3CCCCC3)C(c3nnnn3Cc3ccco3)C(C)C)cc2c1 (configuration not stated),-10%,10%,0%,16µM*,i,-20%
COc1ccccc1CNc1ccnc(-c2ccc3c(c2)OCO3)n1,0%,3%,0%,13µM*,i,0%
Cc1c2oc3c(C)ccc(C(=O)N[C@@H]4C(=O)N[C@H](C(C)C)C(=O)N5CCC[C@H]5C(=O)N(C)CC(=O)N(C)[C@@H](C(C)C)C(=O)O[C@@H]4C)c3nc-2c(C(=O)N[C@@H]2C(=O)N[C@H](C(C)C)C(=O)N3CCC[C@H]3C(=O)N(C)CC(=O)N(C)[C@@H](C(C)C)C(=O)O[C@@H]2C)c(N)c1=O,0.02µM*,0%,-5%,13µM*,i,-3%
O=c1oc2c(O)c(O)cc3c(=O)oc4c(O)c(O)cc1c4c23,0.005µM*,-10%,-5%,?,i,32µM*
CCN(CC)[C@@H](C)CN1c2ccccc2Sc2ccccc21,-5%[25.6 µM],-6%[34.4 µM],1%[34.4 µM],13µM*,i,-11%[26 µM]
CCCCC[C@@H](O)[C@@H]1C(=O)O[C@@H](C)[C@@H](O)\C=C/C=C\C=C/C=C\C=C(\C)[C@H](O)C[C@H](O)C[C@H](O)C[C@H](O)C[C@H](O)C[C@H](O)C[C@@H]1O,-14%[11.4 µM],.,.,.,i,-2%[11 µM]
N#Cc1c(NCCCO)nc(NCc2ccccc2)c2c1CCN(Cc1ccccc1)C2,-4%,0%,-5%,5µM*,i,-21%
O=C1C2C3CCCC3=C3CCCC3C2C(=O)N1c1cccc(Cl)c1 (configuration not stated),-4%,-3%,-2%,10µM*,i,1%
CN1CC[C@@]2(CCN3CCc4c(oc5ccccc45)[C@@H]3C2)N(C)C1=O,-7%,-2%,-3%,-13%,i,-6%
CN1CCN(c2ncc3nc(-c4cccc(C#N)c4)c(=O)n(Cc4ccc(F)cc4)c3n2)CC1,2%,-1%,1%,-4%,i,1%
O=C(O)CCCC(=O)N(Cc1ccccc1)Cc1ccccc1,-6%[11.4 µM],1%,0%,4%[11.4 µM],i,0%[11 µM]
CC(C)NCC(O)Cn1c2c(c3ccccc31)CCc1c-2cnn1-c1ccccc1 (configuration not stated),-8%,-3%,-4%,13µM*,i,-15%
CC(=O)c1ccc(C2C=CC(O)C(CO)O2)cc1 (configuration not stated),.,-2%[15.4 µM],1%[15.4 µM],7%[11.4 µM],.,.
Cc1cccc(-c2noc(Cc3ccccc3)n2)c1,.,-2%,1%,-13%,.,.
O=C(OC1CCCCC1)c1ccc2c(c1)C1C=CCC1C(C(=O)O)N2 (configuration not stated),20µM*,?,?,25µM*,i,?
O=C(CC1Nc2ccccc2NC1=O)NC1CCCCC1 (configuration not stated),-1%,-1%,-2%,-1%,i,-6%
SMILES,Pol III holo inh,BRCT PPI green,BRCT PPI red,ALOX15 inhib,TsaE inh,Hsp90 Hop PPI
CC(C)CC(C(=O)Nc1oc(-c2ccco2)c(-c2ccco2)c1C#N)N1C(=O)c2ccccc2C1=O (configuration not stated),1%,-1%,-10%,25µM*,i,?
CCOC(=O)Cn1c(CN2CC(C)OC(C)C2)nc2c1c(=O)n(C)c(=O)n2C (configuration not stated),-14%,-2%,-4%,7.9µM*,i,-10%
COc1ccc(-c2nnc3sc(-c4ccco4)nn23)cc1OC,-2%,-2%,1%,13µM*,i,-5%
Cc1ccccc1-c1nc(Nc2ccncc2)c2ccccc2n1,-9%,5%,-2%,?,i,-1%
C#C[C@@]1(O)CC[C@H]2[C@H]3CCC4=Cc5oncc5C[C@]4(C)[C@@H]3CC[C@@]21C,0%,.,.,.,i,-8%
Cc1cc(C)n2nc(SCc3ncc(-c4ccccc4)o3)nc2n1,-9%,2%,-2%,-12%,i,-3%
COC(=O)CCC(=O)Nc1sc2c(c1C#N)CCCC2,0%,0%,1%,-12%,i,2%
O=S1(=O)CCN(Cc2ccccn2)CC1,-3%[11.4 µM],-1%[15.4 µM],-2%[15.4 µM],0%[11.4 µM],i,-5%[11 µM]
Cc1ccc(C)c(S(=O)(=O)C(C#N)c2nc3ccccc3nc2N2CCCC2)c1 (configuration not stated),-9%,6%,-1%,13µM*,i,-8%
Cc1cc(=O)n2[nH]c(C)c(-c3ccc(Cl)cc3)c2n1,20µM*,-3%,-1%,18%,i,22%
C=C[C@@](C)(O)CC[C@H]1[C@]2(C)CCCC(C)(C)[C@H]2CC[C@]1(C)O,-4%,.,.,.,i,0%
COc1cccc(/C=N/NC(=O)c2cc(-c3ccc(C)cc3)n[nH]2)c1O,.,20%,9%,0%,.,.
O[C@@H]1CC[C@H]2Cc3ccccc3N=C21,-9%,.,.,.,i,-5%
CCCCC/C=C\C[C@H](O)/C=C\c1cccc(C[C@H](O)CCCCO)n1,-3%,3%,-1%,20µM*,i,-11%
Cc1ccc(-n2c(N)c(-c3nc4ccccc4n3C)sc2=S)cc1,-4%,2%,0%,3.2µM*,i,-7%
Cc1cc(O)c(C(C)(C)C)cc1Sc1cc(C(C)(C)C)c(O)cc1C,-4%,-1%,-3%,?,i,-6%
CN1CCN(c2ncncc2-c2ccc(N(C)C)cc2)CC1,-6%,-2%,-1%,-17%,i,-14%
O=S(=O)(O)c1cc(O)c2c(O)c(N=Nc3cccc4ccccc34)c(S(=O)(=O)O)cc2c1,-6%[11.4 µM],-1%[15.4 µM],-2%[15.4 µM],18%[11.4 µM],i,?
CCN(CC)CCCC(C)NC(=O)c1ccc(-n2c(=O)c(=O)[nH]c3ccccc32)cc1 (configuration not stated),.,-3%,0%,2%,.,.
O=C1c2c(O)cc(O)cc2O[C@@H](c2ccc(O)c(O)c2)[C@H]1O,-1%,-2%,1%,13µM*,i,?
c1ccc2[nH]c(SCc3cscn3)nc2c1,-3%,2%,-1%,2%,i,-1%
CCCCCC[C@@H]([C@H](C)O)n1cnc2c(N)ncnc21,-5%,1%,-2%,7%,i,-3%
